VDR inhibitor = inhibitors of human vitamin D receptor. P11473. Potency, µM, inactives show max response, negative = inhibition, hits mostly inhibitors. VDR-SRC2-3 peptide fluorescence polarization, 2 h. AID 504847. 0.93% of 400,000 active; note: potency is the fitted concentration of half-maximal effect; % is set by controls: 0 for no effect and ±100 for the full control effect
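Inhibition of the VDR/SRC2-3 peptide interaction is quantified by fluorescence polarization. Compounds (23 nl, pintool) incubate with the reagents for 2 hours at ambient room temperature.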
HTT aggregate = inhibitors of mutant huntingtin aggregate formation in PC12 cells; PC12 HttQ103-GFP aggregates, Acumen cytometry, 40 h; Potency, µM (top dose mostly 46.1 µM), inactives show at the top dose activity change, negative = inhibition, usual class: inhibitors; 1.1% of 220,000 active; note: potency is the fitted concentration of half-maximal effect; % is set by controls: 0 for no effect and ±100 for the full control effect; nearly all actives have a fitted effect of over 60% in size
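Aggregates are detected as GFP objects 1–25 µm with signal 6 STDEV over background in lysates of induced PC12 cells. These carry Huntingtin exon 1 with 103 glutamines fused to GFP under an ecdysone promoter; compounds titrated.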
JMJD2E inh = blocks human JMJD2E demethylase activity; JMJD2E catalytic domain, FDH-coupled NADH fluorescence (FDH is formaldehyde dehydrogenase); 1.6% of 230,000 active; B2RXH2; Potency, µM (top dose mostly 57.1 µM), inactives show at the highest dose activity change, negative = inhibition, hits mostly inhibitors; active = well fitted inhibition curve with a large enough effect, not every such curve was filed as active; inconclusive = small, poorly fitted or top-dose-only effect, or another doubt; inactive = no such curve, though single readings can be large or run the other way;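 note: potency is the fitted concentration of half-maximal effect; 0% = wells with enzyme and -100% = buffer wells without enzyme; nearly all actives have a fitted effect of over 50% in size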
RGS12 GoLoco inh = blocks human Gai1 binding to RGS12 GoLoco peptide, red readout | 0.44% of 230,000 active | Gai1:RGS12 GoLoco peptide FP, rhodamine, 10 min | P63096 | AID 880 | Potency, µM (series often up to 61.6 µM), for the others: at the highest dose activity, negative = inhibition, actives largely listed as inhibitors; active = well fitted inhibition curve with a large enough effect, not every such curve was filed as active; inactive = no such curve, though single readings can be large or run the other way; note: potency is the fitted concentration of half-maximal effect; % is set by controls: 0 for no effect and ±100 for the full control effect; nearly all actives have a fitted effect of over 30% in size
Target sequence (P63096 whole entry, looked up): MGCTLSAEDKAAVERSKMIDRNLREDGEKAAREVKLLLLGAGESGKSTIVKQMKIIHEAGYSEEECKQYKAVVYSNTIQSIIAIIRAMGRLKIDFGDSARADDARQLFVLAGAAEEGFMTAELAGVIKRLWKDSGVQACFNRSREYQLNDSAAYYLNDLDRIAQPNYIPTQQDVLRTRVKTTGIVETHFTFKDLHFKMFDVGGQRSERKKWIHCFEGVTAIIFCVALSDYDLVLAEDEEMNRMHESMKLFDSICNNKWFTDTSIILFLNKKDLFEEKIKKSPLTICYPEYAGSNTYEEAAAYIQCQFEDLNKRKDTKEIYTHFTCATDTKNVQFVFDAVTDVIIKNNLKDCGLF
FBPA coupling cs = inhibits coupling enzyme system, counter-screen for aldolase hits; coupling enzyme system counterscreen, AmpLite Red fluorescence; activity change, negative = inhibition, % at 58.2 µM, hits read low; 0.67% of 290,000 active; AID 2472; in the data active = activity change below about -30%; note: % is set by controls: 0 for no effect and ±100 for the full control effect
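Counterscreen of the coupled detection system alone, without aldolase: glyceraldehyde-3-phosphate coupling enzymes plus AmpLite Red readout. Compounds at 57.5 uM final, 10 min RT preincubation, 20 min RT reaction, fluorescence 525/598 nm.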
HTT ATP protect = cytoprotection in Huntington HTT-Q103 PC12 cell model; PC12 HTT-Q103 induced, cytoprotection, ATP luminescence, 40 h; Potency, µM (top dose mostly 56.4 µM), without a hit: cytoprotection (ATP increase), hits mostly activators; 0.14% of 230,000 active; note: potency is the fitted concentration of half-maximal effect; % of control where 0% means no effect; nearly all actives have a fitted effect of over 45% in size
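PC12 cells stably carrying ecdysone-inducible Htt exon 1 (Q103)–GFP were induced with 100 nM tebufenozide (final) alongside library compounds in a dose series. Cytoprotection was scored as retained ATP by ATPlite luminescence.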
Active calls of the source: *; ? = inconclusive; / = no result given; ! = repeats disagree; [ ] = another dose, or the depositor's remark. Compounds with a hit are over-represented: about 2.3% of the library has one in this group of screens. Unless noted, calls come from the whole dose curve; as a rule, active = well fitted curve in the direction sought with a large enough effect; inconclusive = small, poorly fitted or top-dose-only effect, or another doubt; inactive = no such curve, though single readings can be large; an effect the other way counts as inactive or inconclusive.

SMILES | VDR inhibitor | HTT aggregate | JMJD2E inh | RGS12 GoLoco inh | FBPA coupling cs | HTT ATP protect
CN(C)c1cc(Nc2ccc(O)cc2)c([N+](=O)[O-])c2nonc12 | -16% | -16%[9.22 µM] | -1% | -7% | 1 | 17%[10 µM]
CC1=NN(c2ccccc2)C(=O)/C1=C/c1cccc(C)c1 | 50µM* | / | / | / | 3 | /
O=C1NC(=O)/C(=C/c2ccco2)N1 | -19% | / | / | / | / | /
Cc1ccc(-c2nc3cnccn3c2Nc2ccccc2)o1 | ? | -13% | ? | -12% | 0 | -22%
CCOc1ccc(Nc2ncnc3c2c(-c2ccccc2)cn3-c2cccc(C)c2)cc1 | 15% | / | / | / | / | /
CC(C)(C)c1ccc(Cn2nnc3c(=O)[nH]c(C4CCN(C(=O)Cc5cccs5)CC4)nc32)cc1 | -6% | 13µM* | 2% | 3% | -3 | -25%
CCOC(=O)N1CCN(C(=O)c2ccc(CS(=O)(=O)c3c(Cl)cccc3Cl)o2)CC1 | -10% | 0.0009µM* | -3% | -4% | 1 | /
Cc1[nH]c(=S)c(C#N)c(C)c1C(=O)Nc1ccccc1 | -11% | 8% | ? | 8% | 1 | -18%
O=C(OC1Cc2c(O)cc(O)cc2OC1c1cc(O)c(O)c(O)c1-c1c(C2Oc3cc(O)cc(O)c3CC2OC(=O)c2cc(O)c(O)c(O)c2)cc(O)c(O)c1O)c1cc(O)c(O)c(O)c1 (stereo unspecified) | ? | / | 11µM* | 25% | -11 | /
CCOC(=O)N1C(C)CN(/[N+]([O-])=N/Oc2ccc([N+](=O)[O-])cc2[N+](=O)[O-])CC1C (stereo unspecified) | -14% | / | / | / | 5 | /
Cc1ccc(-c2nc(N)s[n+]2-c2ccccc2)cc1 | -25% | 4% | 1% | 3.5µM* | -1 | -3%[10 µM]
COC(=O)c1cn(NC(=O)c2cnccn2)c(=O)c2ccccc12 | -1% | 8.9µM* | ? | -2% | -8 | -44%
Cc1cc(C)cc(NC(=O)CSc2nc3sc4c(c3c(=O)[nH]2)CCCC4)c1 | 6% | / | / | / | / | /
COc1ccc(/C=C2\N=C(C)OC2=O)cc1OC(C)=O | 50µM* | / | / | / | 2 | /
COc1ccc2ccccc2c1/C=C\C(=O)c1ccccc1 | / | / | / | -1%[14.2 µM] | / | -6%[10 µM]
COC(=O)[C@@]1(C)[C@H]2C(=O)N(Cc3ccccc3)C(=O)[C@H]2[C@H]2CN=C(SCc3ccccc3)N21 | -13% | / | / | / | / | /
N#CC(C#N)=C1C=CC=CN1/C(=C\c1ccco1)C(=O)c1ccc(-c2ccccc2)cc1 | ? | 7.1µM* | -8% | 17% | 1 | 4%[10 µM]
O=C(/C=C/Sc1ccc(C(F)(F)F)cn1)c1ccccc1 | 79µM* | 13%[9.22 µM] | -7% | -21% | 3 | -34%[10 µM]
COC(=O)N1C(=O)[C@](CC(C)C)(c2ccccc2)N1C(=O)OC | 79µM* | / | / | / | 0 | /
Cc1ccc(NC(=O)CN2CCCC2c2cccn2C)cc1C (stereo unspecified) | 11% | / | / | / | / | /
COc1ccc(C2/C=C\[C@H](O[Si](C)(C)C(C)(C)C)[C@H](C(C)C)CC(=O)N2Cc2ccccc2)cc1 (stereo partly specified) | -14% | / | / | -21% | -2 | -18%
CC1=CC(=O)c2ccccc2C1=O | 3.5µM*! | -97% | -29% | 5% | -33*! | -368%
Cc1cc(/C=C2\Sc3ccccc3N2C)cc(C)[n+]1CC1CCCO1 (stereo unspecified) | 2% | 2.8µM* | -24% | 7% | -4 | -62%[10 µM]
CCN(CC)P(=O)(Nc1ccc(C)cc1Br)c1ccc(N(C)C)cc1NC(=O)c1ccco1 (stereo unspecified) | -10% | 35µM* | -14% | 4% | -5 | 25%
Cc1c(OCc2ccc(C(=O)O)cc2)ccc2c(-c3ccccc3)cc(=O)oc12 | 79µM* | 14%[9.22 µM] | ? | -3% | 20 | 21%[10 µM]
CCCCn1c(NC(=O)CC)c(C#N)c2nc3ccccc3nc21 | -5% | -7% | ? | 31% | -1 | 34%[10 µM]
NS(=O)(=O)c1ccc(NC(=O)c2cc(Cl)sc2Cl)cc1 | -5% | / | / | / | / | /
CCn1c(C)cc(=S)c2ccccc21 | -2% | ? | ? | 14% | -42* | -9%

High-throughput results: PubChem, National Center for Advancing Translational Sciences (NCATS)
